# Measured values reported in PubChem BioAssay (Tox21).
# Inconclusive results are not listed. The source made the active and inactive calls. Calls follow the shape of the dose curve; as a rule, active = well fitted curve in the direction sought with a large enough effect in the repeat runs; inconclusive = weak or mixed curves; inactive = no such curve, though single readings can be large; an effect the other way counts as inactive or inconclusive.
# Target: Cytochrome P450 2C9 (Homo sapiens) (UniProt P11712)
# Sequence (P11712 whole entry, looked up): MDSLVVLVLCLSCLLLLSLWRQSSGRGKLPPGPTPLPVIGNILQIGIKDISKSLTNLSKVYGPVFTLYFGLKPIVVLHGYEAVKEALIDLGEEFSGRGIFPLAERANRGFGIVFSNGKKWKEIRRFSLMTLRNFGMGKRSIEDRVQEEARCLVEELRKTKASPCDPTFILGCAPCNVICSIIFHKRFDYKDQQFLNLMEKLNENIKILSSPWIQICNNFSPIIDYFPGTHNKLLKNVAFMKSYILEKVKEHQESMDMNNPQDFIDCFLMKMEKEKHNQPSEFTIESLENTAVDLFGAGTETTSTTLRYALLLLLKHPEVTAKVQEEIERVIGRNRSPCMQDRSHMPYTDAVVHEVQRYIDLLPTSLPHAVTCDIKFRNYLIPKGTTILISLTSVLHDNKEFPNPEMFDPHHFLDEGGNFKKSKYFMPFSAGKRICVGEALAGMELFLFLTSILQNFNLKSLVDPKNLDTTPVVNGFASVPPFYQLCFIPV
# Assay: Cytochrome P450 Family 2 Subfamily C Member 9 (CYP2C9) small molecule antagonists: luciferase reporter qHTS assay (AID 1671198)
# Details: P450-Glo CYP2C9 enzyme assay, luciferin luminescence; series mostly up to 115 µM; activity change, negative = inhibition: at the top concentration
# In short: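 Enzyme-substrate mix preincubated with compound 10 min at room temperature; reaction started with NADPH regeneration solution, 1 h 37C. Luminescent luciferin product read after 20 min detection reagent.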
# % is scaled to controls: 0 for no effect and ±100 for the full control effect; potency is read from the fitted curve at half-maximal effect.
# Also: nearly all actives have a fitted effect of over 50% in size.
Compound,"activity change, negative = inhibition",Potency
CO/N=C(\C(=O)O)c1csc(NC(=O)CCl)n1,-6.27% [at 53 µM] (inactive),
Cc1ccccc1OCC(=O)O,,79.6 µM (active)
CCNC(=O)C(C)OC(=O)Nc1ccccc1 (stereo not given),,35.6 µM (active)
CC(C)=CCC/C(C)=C\C#N,-17.4% (inactive),
CC(C)c1cc(C(C)C)cc(C(C)C)c1,-6.73% (inactive),
Cc1cc(C)c(C)c(C)c1,0.291% (inactive),
CC(C)OCCO,-9.51% (inactive),
CCOC(=O)CC(C(C)=O)C(C)=O,-8.34% (inactive),
C=CC(C)(CCC=C(C)C)OC(=O)C(C)C (stereo not given),,39.9 µM (active)
N#Cc1ccccc1C#N,2.2% (inactive),
COC(=O)c1ccccc1Cl,-5.08% (inactive),
O=Cc1ccc(C(=O)O)cc1,-2.31% (inactive),
Clc1cc(Cl)c(Cl)c(Cl)c1Cl,-6.2% (inactive),
O=S(=O)(O)CC(O)CCl (stereo not given),0.341% (inactive),
C=C(C)C(=O)OCCOC1CC2CC1C1C=CCC21 (stereo not given),,42.9 µM (active)
CCCc1ccc(O)c(OC)c1,-16.9% (inactive),
O=C1CC2(CCCC2)CC(=O)N1CCNCC1COc2ccccc2O1 (stereo not given),-23.9% [at 53 µM] (inactive),
CC1(C)C(=O)C(C)(C)C1=O,-8.34% (inactive),
CCO[Si](CC(C)C)(OCC)OCC,,39.9 µM (active)

Compound,"activity change, negative = inhibition",Potency
CC(=O)c1ccc2ccc3ccccc3c2c1,,12.6 µM (active)
CCOC(=O)CC,4.59% (inactive),
CC(=O)Nc1ccc(S(=O)(=O)Nc2cc(C)on2)cc1,-7.09% [at 53 µM] (inactive),
CCCCCCCCCCCCCCCCN(C)C,-0.0403% [at 10.5 µM] (inactive),
C=CC(=O)OCCOCCOCC,-3.81% (inactive),
OCCC(F)(F)C(F)(F)C(F)(F)C(F)(F)C(F)(F)C(F)(F)F,-19.9% (inactive),
CC(C)(O)c1ccc(C(C)(C)O)cc1,-5.57% (inactive),
O=c1[nH]c(=O)c2cn[nH]c2[nH]1,-8.94% (inactive),
C=CC(=O)OCC[N+](C)(C)C,-6.91% (inactive),
O=C[C@@H](O)[C@H](O)[C@H](O)CO,-3.27% (inactive),
COc1cc(S(N)(=O)=O)cc(C(=O)O)c1OC,1.1% [at 53 µM] (inactive),
Cc1ccccc1C#N,-0.8% (inactive),
O=c1c(O)c(O)c1=O,-14.2% (inactive),
CCCOc1ccc(C(=O)OCCN(CC)CC)cc1N,-0.376% [at 53 µM] (inactive),
Cc1ccc(O)c(C(=O)c2ccccc2)c1,,5.69 µM (active)
CC(=O)c1ccc(O)c(C(N)=O)c1,-0.251% [at 53 µM] (inactive),
C=CC(=O)CC,2.39% (inactive),
CC(=O)SCC(CC(=O)c1ccc(C)cc1)C(=O)O (stereo not given),,15.5 µM (active)
CCCCCCC(O)CO (stereo not given),-30.4% (inactive),

# Target: Cytochrome P450 1A2 (Homo sapiens) (UniProt P05177)
# Sequence (P05177 whole entry, looked up): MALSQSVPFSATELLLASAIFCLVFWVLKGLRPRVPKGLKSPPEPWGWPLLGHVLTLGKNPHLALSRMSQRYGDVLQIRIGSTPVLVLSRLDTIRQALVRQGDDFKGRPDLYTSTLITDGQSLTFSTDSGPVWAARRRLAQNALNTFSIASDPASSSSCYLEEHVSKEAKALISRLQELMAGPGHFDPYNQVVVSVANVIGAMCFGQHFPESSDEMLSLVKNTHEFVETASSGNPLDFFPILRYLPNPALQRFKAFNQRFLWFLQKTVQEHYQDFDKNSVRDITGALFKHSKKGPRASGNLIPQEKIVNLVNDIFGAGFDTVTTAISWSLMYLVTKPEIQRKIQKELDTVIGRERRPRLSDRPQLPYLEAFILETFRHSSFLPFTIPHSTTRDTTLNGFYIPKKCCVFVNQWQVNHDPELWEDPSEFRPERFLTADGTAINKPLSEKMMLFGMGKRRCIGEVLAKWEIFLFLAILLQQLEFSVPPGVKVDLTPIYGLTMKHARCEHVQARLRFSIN
# Assay: Cytochrome P450 Family 1 Subfamily A Member 2 (CYP1A2) small molecule antagonists: luciferase reporter qHTS assay (AID 1671199)
# Details: P450-Glo CYP1A2 enzyme, luciferin luminescence, 1 h; series mostly up to 115 µM; activity change, negative = inhibition: at the top concentration
# In short: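 Room-temperature CYP1A2 reaction with proluciferin substrate: compounds added from DMSO, 10 min preincubation, NADPH regeneration for 1 h. Luciferin detection reagent then added; luminescence recorded as RLU.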
Compound,"activity change, negative = inhibition",Potency
CO/N=C(\C(=O)O)c1csc(NC(=O)CCl)n1,-7.27% [at 53 µM] (inactive),
Cc1ccccc1OCC(=O)O,-8.15% (inactive),
CCNC(=O)C(C)OC(=O)Nc1ccccc1 (stereo not given),,35.6 µM (active)
CC(C)c1cc(C(C)C)cc(C(C)C)c1,-13.9% (inactive),
Cc1cc(C)c(C)c(C)c1,-10.7% (inactive),
CC(C)OCCO,-23.1% (inactive),
CCOC(=O)CC(C(C)=O)C(C)=O,-22.3% (inactive),
C=CC(C)(CCC=C(C)C)OC(=O)C(C)C (stereo not given),-28.3% (inactive),
COC(=O)c1ccccc1Cl,-18.6% (inactive),
O=Cc1ccc(C(=O)O)cc1,-18.1% (inactive),
Clc1cc(Cl)c(Cl)c(Cl)c1Cl,-26.4% (inactive),
O=S(=O)(O)CC(O)CCl (stereo not given),-10.9% (inactive),
C=C(C)C(=O)OCCOC1CC2CC1C1C=CCC21 (stereo not given),,42.9 µM (active)
CCCc1ccc(O)c(OC)c1,,31.7 µM (active)
CC1(C)C(=O)C(C)(C)C1=O,-12.4% (inactive),
CC(=O)c1ccc2ccc3ccccc3c2c1,,1.12 µM (active)
CCOC(=O)CC,1.69% (inactive),

Compound,"activity change, negative = inhibition",Potency
CC(=O)Nc1ccc(S(=O)(=O)Nc2cc(C)on2)cc1,-3.16% [at 53 µM] (inactive),
CCCCCCCCCCCCCCCCN(C)C,-22.3% [at 10.5 µM] (inactive),
C=CC(=O)OCCOCCOCC,-14.9% (inactive),
OCCC(F)(F)C(F)(F)C(F)(F)C(F)(F)C(F)(F)C(F)(F)F,,31.7 µM (active)
CC(C)(O)c1ccc(C(C)(C)O)cc1,-19.2% (inactive),
O=c1[nH]c(=O)c2cn[nH]c2[nH]1,-12.9% (inactive),
C=CC(=O)OCC[N+](C)(C)C,-9.43% (inactive),
O=C[C@@H](O)[C@H](O)[C@H](O)CO,-24.6% (inactive),
COc1cc(S(N)(=O)=O)cc(C(=O)O)c1OC,-21.5% [at 53 µM] (inactive),
Cc1ccccc1C#N,-12.2% (inactive),
CCCOc1ccc(C(=O)OCCN(CC)CC)cc1N,,17.4 µM (active)
Cc1ccc(O)c(C(=O)c2ccccc2)c1,,1.43 µM (active)
CC(=O)c1ccc(O)c(C(N)=O)c1,-22.9% [at 53 µM] (inactive),
C=CC(=O)CC,-2.78% (inactive),
CC(=O)SCC(CC(=O)c1ccc(C)cc1)C(=O)O (stereo not given),5.32% [at 53 µM] (inactive),
CCCCCCC(O)CO (stereo not given),-14.2% (inactive),

# Target: Voltage-gated inwardly rectifying potassium channel KCNH2 (Homo sapiens) (UniProt Q12809)
# Sequence (Q12809 whole entry, looked up): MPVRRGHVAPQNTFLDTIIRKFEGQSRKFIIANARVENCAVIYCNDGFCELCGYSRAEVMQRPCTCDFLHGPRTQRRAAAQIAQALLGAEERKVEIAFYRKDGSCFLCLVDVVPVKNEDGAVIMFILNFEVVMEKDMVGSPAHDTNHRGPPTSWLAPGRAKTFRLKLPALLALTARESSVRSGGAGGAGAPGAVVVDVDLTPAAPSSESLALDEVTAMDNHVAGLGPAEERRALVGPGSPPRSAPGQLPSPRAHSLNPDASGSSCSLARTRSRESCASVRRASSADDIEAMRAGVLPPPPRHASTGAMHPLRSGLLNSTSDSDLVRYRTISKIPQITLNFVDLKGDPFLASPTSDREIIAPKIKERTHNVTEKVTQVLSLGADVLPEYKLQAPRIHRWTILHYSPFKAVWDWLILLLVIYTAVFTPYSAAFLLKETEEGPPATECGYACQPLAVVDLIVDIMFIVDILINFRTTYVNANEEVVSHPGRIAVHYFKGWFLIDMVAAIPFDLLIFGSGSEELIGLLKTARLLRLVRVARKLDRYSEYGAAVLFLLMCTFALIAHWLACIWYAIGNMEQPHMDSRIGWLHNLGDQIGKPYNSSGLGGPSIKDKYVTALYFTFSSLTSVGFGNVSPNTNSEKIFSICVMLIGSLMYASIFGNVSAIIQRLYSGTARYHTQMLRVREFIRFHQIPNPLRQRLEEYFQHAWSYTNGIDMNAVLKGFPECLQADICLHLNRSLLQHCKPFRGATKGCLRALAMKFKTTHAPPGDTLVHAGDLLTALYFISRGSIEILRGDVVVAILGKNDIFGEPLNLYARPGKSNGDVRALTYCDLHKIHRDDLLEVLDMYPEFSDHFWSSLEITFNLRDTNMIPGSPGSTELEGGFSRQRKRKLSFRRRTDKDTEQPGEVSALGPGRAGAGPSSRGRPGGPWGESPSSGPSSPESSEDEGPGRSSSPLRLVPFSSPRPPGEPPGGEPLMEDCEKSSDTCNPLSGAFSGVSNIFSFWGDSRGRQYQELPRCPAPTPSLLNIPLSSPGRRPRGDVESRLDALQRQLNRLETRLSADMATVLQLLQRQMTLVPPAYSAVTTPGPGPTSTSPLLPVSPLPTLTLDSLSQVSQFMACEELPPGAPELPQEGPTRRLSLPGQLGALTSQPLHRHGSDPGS
# Assay: Human Ether-a-go-go-Related Gene (hERG) channel small molecule antagonists: fluorescence cell-based qHTS assay (AID 1671200);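 as to activity change, negative = inhibition: hERG-expressing U2OS cells given a thallium stimulus after FluxOR II dye loading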
# Details: hERG-U2OS cells, FluxOR thallium flux fluorescence; series mostly up to 76.8 µM; activity change, negative = inhibition: at the top concentration
# In short: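 hERG-U2OS cells plated overnight at 37 C, loaded with FluxOR II dye 1 h at RT in dark; after 10 min, thallium stimulus added. Fluorescence (480/540 nm) read kinetically for 2 min at 1 s intervals.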
Compound,"activity change, negative = inhibition",Potency
CO/N=C(\C(=O)O)c1csc(NC(=O)CCl)n1,3.9% [at 35.3 µM] (inactive),
Cc1ccccc1OCC(=O)O,-1.66% (inactive),
CC(C)=CCC/C(C)=C\C#N,13.5% (inactive),
CC(C)c1cc(C(C)C)cc(C(C)C)c1,3.4% (inactive),
Cc1cc(C)c(C)c(C)c1,2.4% (inactive),
CCOC(=O)CC(C(C)=O)C(C)=O,-0.851% (inactive),
C=CC(C)(CCC=C(C)C)OC(=O)C(C)C (stereo not given),1.81% (inactive),
N#Cc1ccccc1C#N,3.53% (inactive),
COC(=O)c1ccccc1Cl,2.43% (inactive),
O=Cc1ccc(C(=O)O)cc1,-2.81% (inactive),
Clc1cc(Cl)c(Cl)c(Cl)c1Cl,2.29% (inactive),
O=S(=O)(O)CC(O)CCl (stereo not given),-0.622% (inactive),
CCCc1ccc(O)c(OC)c1,3.8% (inactive),
O=C1CC2(CCCC2)CC(=O)N1CCNCC1COc2ccccc2O1 (stereo not given),,19 µM (active)
CC1(C)C(=O)C(C)(C)C1=O,-1.88% (inactive),
CCO[Si](CC(C)C)(OCC)OCC,4.19% (inactive),
CC(=O)c1ccc2ccc3ccccc3c2c1,0.155% (inactive),
CCOC(=O)CC,-1.84% (inactive),
CCCCCCCCCCCCCCCCN(C)C,-6.11% [at 6.97 µM] (inactive),
C=CC(=O)OCCOCCOCC,3.38% (inactive),
OCCC(F)(F)C(F)(F)C(F)(F)C(F)(F)C(F)(F)C(F)(F)F,-0.459% (inactive),
CC(C)(O)c1ccc(C(C)(C)O)cc1,3.7% (inactive),
C=CC(=O)OCC[N+](C)(C)C,-1.24% (inactive),
O=C[C@@H](O)[C@H](O)[C@H](O)CO,1.29% (inactive),
COc1cc(S(N)(=O)=O)cc(C(=O)O)c1OC,-0.0875% [at 35.3 µM] (inactive),
Cc1ccccc1C#N,2.75% (inactive),
O=c1c(O)c(O)c1=O,3.56% (inactive),
C=CC(=O)CC,1.57% (inactive),
CC(=O)SCC(CC(=O)c1ccc(C)cc1)C(=O)O (stereo not given),5.81% [at 35.3 µM] (inactive),
